Measured values from PubChem BioAssay (Tox21).
Values without a mark were called inactive. Results filed as inconclusive are left out. A call without a number means that no potency is given here. Calls of active or inactive are those of the source. Unless noted, calls come from the whole dose curve; as a rule, active = well fitted curve in the direction sought with a large enough effect in the repeat runs; inconclusive = weak or mixed curves; inactive = no such curve, though single readings can be large; an effect the other way counts as inactive or inconclusive.

Legend:
[1] = target: Progesterone receptor (Homo sapiens) (UniProt P06401); assay: qHTS assay to identify small molecule antagonists of the progesterone receptor (PR) signaling pathway (AID 1346795; active = well fitted inhibition curve with a large enough effect in the signal ratio in the repeat runs, not every such curve was filed as active; the % refers to the signal ratio; note: potency is the fitted concentration of half-maximal effect)
Procedure, shortened: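 Antagonist mode: compounds tested against 1 nM (final) promegestone stimulation in HEK293T cells expressing PR-UAS-bla reporter, 16 hr at 37C, 5% CO2; beta-lactamase activity detected via B/G FRET substrate after 2 hr at room temperature.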

[2] = qHTS assay to identify small molecule antagonists of the progesterone receptor (PR) signaling pathway - cell viability counter screen (AID 1346798); note: series mostly up to about 92 µM; nearly all actives have a fitted effect of over 50% in size
Procedure, shortened: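 Counter screen for cytotoxicity: viability of PR-UAS-bla HEK293T cells was measured with CellTiter-Glo luminescence following 16 hr compound exposure in the presence of R5020.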

[3] = qHTS assay to identify small molecule agonists of the progesterone receptor (PR) signaling pathway - cell viability counter screen (AID 1346799; calls by dose curve; note: nearly all actives have a fitted effect of over 45% in size; note: potency is the fitted concentration of half-maximal effect)
Procedure, shortened: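 Cells (PR-UAS-bla HEK293T) are plated at 3,000/well in 2% charcoal-stripped FBS medium, rested 6 hr, dosed and incubated 16 hr at 37C. CellTiter-Glo is then added and luminescence measured after 30 min at room temperature.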

[4] = qHTS assay to identify small molecule antagonists of the TGF-beta/Smad signaling pathway - cell viability counter screen (AID 1346824); note: nearly all actives have a fitted effect of over 50% in size
Procedure, shortened: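 SBE-bla HEK 293T cells, incubated overnight, then compound plus 0.25 ng/mL TGF-beta1 (stock added) for 5 hr at 37 C. Viability was read in the same wells by CellTiter-Glo luminescence after 30 min at room temperature.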

[5] = qHTS assay to identify small molecule agonists of the TGF-beta/Smad signaling pathway - cell viability counter screen (AID 1346829); note: top concentration of the series differs between compounds; nearly all actives have a fitted effect of over 45% in size
Procedure, shortened: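 Same-well cytotoxicity: CellTiter-Glo added after the 2 hr room-temperature beta-lactamase substrate step, luminescence measured 30 min later; cells had 5 hr of compound at 37 C.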

[6] = qHTS assay to identify small molecule agonists of the TGF-beta/Smad signaling pathway (AID 1346859; active = well fitted activation curve with a large enough effect in the signal ratio in the repeat runs, not every such curve was filed as active; the % refers to the signal ratio; note: series mostly up to about 77 µM)
Procedure, shortened: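 Reporter line: HEK 293T with stably integrated SBE-controlled beta-lactamase. Compound exposure lasts 5 hr at 37 C and 5% CO2; substrate loading follows for 2 hr at room temperature, with emission read at 460 and 530 nm.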

[7] = target: Thyrotropin-releasing hormone receptor (Homo sapiens) (UniProt P34981); assay: qHTS assay to identify small molecule antagonists of the thyrotropin-releasing hormone receptor (TRHR) signaling pathway (AID 1346877; active = well fitted inhibition curve with a large enough effect in the repeat runs, not every such curve was filed as active; note: series mostly up to about 51 µM)
Procedure, shortened: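 Cells (TRHR-HEK293) are plated and kept 18 h at 37 °C/5% CO2. A calcium-sensitive dye is added for 2 h, compound follows for 5 min at room temperature, and TRH is then given at 1 nM final.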

[8] = target: Thyrotropin-releasing hormone receptor (Homo sapiens) (UniProt P34981); assay: qHTS assay to identify small molecule agonists of the thyrotropin-releasing hormone receptor (TRHR) signaling pathway (AID 1346891; calls by dose curve;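 note: HEK293 cells expressing TRHR with calcium dye readout; series mostly up to about 58 µM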)
Procedure, shortened: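 Cells: TRHR-Hek293, seeded and incubated 18 h. Dye loading: 2 h at 37 °C. Compound added from DMSO stock by pin tool. Read-out: kinetic calcium fluorescence over 3 min.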

[9] = Caspase-3/7 induction in HepG2 cells by small molecules, qHTS assay (AID 1346978); note: nearly all actives have a fitted effect of over 15% in size
Procedure, shortened: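 Wild-type HepG2 cells, 2,000/well, settled 5 hr at 37 C and 5% CO2, then compound-treated for 17 hr; caspase-3/7 activity read by luminescent Caspase-Glo 3/7 after 30 min at room temperature.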

[10] = Caspase-3/7 induction in CHO-K1 cells by small molecules, qHTS cell viability counter screen (AID 1346979); note: nearly all actives have a fitted effect of over 35% in size; note: potency is the fitted concentration of half-maximal effect
Procedure, shortened: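 Cytotoxicity counter screen run in parallel with the caspase-3/7 assay: CHO-K1 cells, 16hr compound treatment at 37C, then CellTiter-Fluor for 1hr before fluorescence reading.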

[11] = Caspase-3/7 induction in CHO-K1 cells by small molecules, qHTS assay (AID 1346980); note: nearly all actives have a fitted effect of over 15% in size
Procedure, shortened: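 Wild-type CHO-K1 cells exposed to compounds for 17hr at 37 C, 5% CO2. Caspase-3/7 activity then measured by Caspase-Glo 3/7 luminescence after 30min at room temperature.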

[12] = Caspase-3/7 induction in HepG2 cells by small molecules, qHTS cell viability counter screen (AID 1346981); note: nearly all actives have a fitted effect of over 30% in size; note: potency is the fitted concentration of half-maximal effect
Procedure, shortened: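 Steps: seed 2,000 HepG2 cells per well; incubate 5 hr at 37 C; pin-add compounds in DMSO; incubate 16 hr; add CellTiter-Fluor; after 1 hr at 37 C and 5% CO2, read fluorescence.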

[13] = target: Nuclear receptor subfamily 1 group I member 2 (Homo sapiens) (UniProt O75469); assay: Human pregnane X receptor (PXR) small molecule agonists, qHTS assay (AID 1346982); note: nearly all actives have a fitted effect of over 35% in size; note: potency is the fitted concentration of half-maximal effect
Procedure, shortened: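 Agonist mode qHTS: PXR-Luc HepG2 cells plated 5 hr before DMSO-dissolved compounds were pinned in, cultured 24 hr at 37 C, 5% CO2; ONE-Glo luminescence readout.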

[14] = target: Nuclear receptor subfamily 1 group I member 2 (Homo sapiens) (UniProt O75469); assay: CYP3A4 induction through human pregnane X receptor (PXR) by small molecules, qHTS assay (AID 1346984); note: nearly all actives have a fitted effect of over 40% in size; note: potency is the fitted concentration of half-maximal effect
Procedure, shortened: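 Steps: seed DPX-2 cells, 5 hr at 37C; pin-transfer compounds; 24 hr at 37C; add Luciferin-IPA (3uM final), 3 hr at 37C; add One-Glo, 30 min RT; read luminescence.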

[15] = target: Nuclear receptor subfamily 1 group I member 2 (Homo sapiens) (UniProt O75469); assay: Human pregnane X receptor (PXR) activation by small molecules, qHTS assay (AID 1346985); note: nearly all actives have a fitted effect of over 40% in size
Procedure, shortened: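 DPX-2 cells (HepG2 co-transfected with a PXR response element and a CYP3A4-promoter luciferase construct) were seeded at 2,000 per well, rested 5 hr at 37C, then exposed to DMSO-dissolved compounds for 24 hr. Activation was read as luciferase luminescence.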

[16] = target: Cytochrome P450 2D6 (Homo sapiens) (UniProt P10635); assay: Cytochrome P450 Family 2 Subfamily D Member 6 (CYP2D6) small molecule antagonists: luciferase reporter qHTS assay (AID 1671196); note: nearly all actives have a fitted effect of over 50% in size; note: potency is the fitted concentration of half-maximal effect
Procedure, shortened: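 P450-Glo format: CYP2D6 converts a proluciferin substrate to luciferin in an NADPH-driven reaction lasting 1 h at room temperature. Light output, proportional to CYP2D6 activity, reflects interference by test chemicals.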

[17] = target: Cytochrome P450 2C9 (Homo sapiens) (UniProt P11712); assay: Cytochrome P450 Family 2 Subfamily C Member 9 (CYP2C9) small molecule antagonists: luciferase reporter qHTS assay (AID 1671198); note: nearly all actives have a fitted effect of over 50% in size; note: potency is the fitted concentration of half-maximal effect
Procedure, shortened: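 P450-Glo proluciferin substrate with CYP2C9 enzyme; 10 min RT preincubation, then NADPH regeneration 1 h at 37C; luciferin detection reagent 20 min RT, luminescence in relative luminescence units.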

[18] = Human pregnane X receptor (PXR) small molecule agonists, qHTS cell viability counter screen (AID 1346977); note: nearly all actives have a fitted effect of over 50% in size; note: potency is the fitted concentration of half-maximal effect
Procedure, shortened: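 Cytotoxicity counter screen run in the same wells as the PXR luciferase assay, using PXR-Luc HepG2 cells in charcoal-stripped serum medium. Viability: CellTiter-Fluor fluorescence after 24hr compound treatment.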

[19] = target: Cytochrome P450 2C19 (Homo sapiens) (UniProt P33261); assay: Cytochrome P450 Family 2 Subfamily C Member 19 (CYP2C19) small molecule antagonists: luciferase reporter qHTS assay (AID 1671197); note: nearly all actives have a fitted effect of over 65% in size; note: potency is the fitted concentration of half-maximal effect
Procedure, shortened: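 Quantitative high-throughput screen of the Tox21 library using CYP2C19 with proluciferin substrate. Reaction: NADPH regeneration, 37C, 1 h, after 10 min compound preincubation at room temperature. Readout: luminescence.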

Cytochrome P450 2D6 (Homo sapiens), sequence (P10635 whole entry, looked up): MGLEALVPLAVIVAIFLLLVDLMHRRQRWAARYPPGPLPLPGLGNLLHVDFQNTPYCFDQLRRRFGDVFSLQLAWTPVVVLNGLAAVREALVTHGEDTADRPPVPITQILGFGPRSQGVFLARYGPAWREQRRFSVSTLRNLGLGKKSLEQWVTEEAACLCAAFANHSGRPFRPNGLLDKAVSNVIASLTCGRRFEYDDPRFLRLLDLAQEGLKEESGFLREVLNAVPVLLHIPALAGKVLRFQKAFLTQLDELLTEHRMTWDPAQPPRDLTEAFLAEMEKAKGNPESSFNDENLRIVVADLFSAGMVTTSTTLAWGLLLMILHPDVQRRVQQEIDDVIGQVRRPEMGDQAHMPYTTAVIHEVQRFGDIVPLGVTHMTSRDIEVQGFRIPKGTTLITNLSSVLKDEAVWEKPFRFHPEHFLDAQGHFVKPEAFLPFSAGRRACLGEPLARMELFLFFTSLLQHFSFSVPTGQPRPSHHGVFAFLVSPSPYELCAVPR
Cytochrome P450 2C9 (Homo sapiens), sequence (P11712 whole entry, looked up): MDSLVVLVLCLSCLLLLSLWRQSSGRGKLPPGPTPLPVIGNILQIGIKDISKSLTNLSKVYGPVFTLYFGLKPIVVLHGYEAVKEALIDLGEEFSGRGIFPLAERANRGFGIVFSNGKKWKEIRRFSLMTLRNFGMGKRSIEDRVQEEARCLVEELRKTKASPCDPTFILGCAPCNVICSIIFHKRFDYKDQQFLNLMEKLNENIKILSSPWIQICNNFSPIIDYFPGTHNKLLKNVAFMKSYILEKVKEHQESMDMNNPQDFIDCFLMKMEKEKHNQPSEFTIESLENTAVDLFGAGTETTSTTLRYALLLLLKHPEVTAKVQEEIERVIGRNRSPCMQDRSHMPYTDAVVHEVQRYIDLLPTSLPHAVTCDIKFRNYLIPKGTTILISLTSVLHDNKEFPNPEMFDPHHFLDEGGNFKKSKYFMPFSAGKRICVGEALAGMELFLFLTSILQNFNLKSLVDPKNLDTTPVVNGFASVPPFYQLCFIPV
Progesterone receptor (Homo sapiens), sequence (P06401 whole entry, looked up): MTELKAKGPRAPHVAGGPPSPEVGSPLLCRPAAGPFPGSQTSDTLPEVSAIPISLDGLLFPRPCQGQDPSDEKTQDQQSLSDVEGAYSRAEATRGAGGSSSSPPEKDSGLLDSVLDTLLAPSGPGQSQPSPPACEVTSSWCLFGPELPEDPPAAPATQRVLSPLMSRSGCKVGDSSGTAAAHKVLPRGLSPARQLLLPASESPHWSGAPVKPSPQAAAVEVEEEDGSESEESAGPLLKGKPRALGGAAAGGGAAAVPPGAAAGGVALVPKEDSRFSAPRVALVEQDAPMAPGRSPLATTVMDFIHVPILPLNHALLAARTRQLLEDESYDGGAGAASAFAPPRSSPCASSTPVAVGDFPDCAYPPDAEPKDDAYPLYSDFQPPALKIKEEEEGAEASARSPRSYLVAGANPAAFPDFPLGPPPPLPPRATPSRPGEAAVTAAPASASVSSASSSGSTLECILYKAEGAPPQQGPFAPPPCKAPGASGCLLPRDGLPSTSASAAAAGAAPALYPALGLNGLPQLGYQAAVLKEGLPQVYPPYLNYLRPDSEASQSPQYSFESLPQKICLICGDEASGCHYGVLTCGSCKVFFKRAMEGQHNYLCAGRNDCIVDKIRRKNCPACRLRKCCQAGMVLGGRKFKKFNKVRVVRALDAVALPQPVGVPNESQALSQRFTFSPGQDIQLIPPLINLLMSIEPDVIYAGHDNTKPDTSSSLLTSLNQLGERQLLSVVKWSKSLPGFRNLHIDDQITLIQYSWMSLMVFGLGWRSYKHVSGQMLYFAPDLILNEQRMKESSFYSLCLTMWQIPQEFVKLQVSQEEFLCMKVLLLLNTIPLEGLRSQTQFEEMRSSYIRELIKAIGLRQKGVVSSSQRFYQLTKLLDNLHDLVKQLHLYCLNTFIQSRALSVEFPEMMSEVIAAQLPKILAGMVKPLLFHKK
Thyrotropin-releasing hormone receptor (Homo sapiens), sequence (P34981 whole entry, looked up): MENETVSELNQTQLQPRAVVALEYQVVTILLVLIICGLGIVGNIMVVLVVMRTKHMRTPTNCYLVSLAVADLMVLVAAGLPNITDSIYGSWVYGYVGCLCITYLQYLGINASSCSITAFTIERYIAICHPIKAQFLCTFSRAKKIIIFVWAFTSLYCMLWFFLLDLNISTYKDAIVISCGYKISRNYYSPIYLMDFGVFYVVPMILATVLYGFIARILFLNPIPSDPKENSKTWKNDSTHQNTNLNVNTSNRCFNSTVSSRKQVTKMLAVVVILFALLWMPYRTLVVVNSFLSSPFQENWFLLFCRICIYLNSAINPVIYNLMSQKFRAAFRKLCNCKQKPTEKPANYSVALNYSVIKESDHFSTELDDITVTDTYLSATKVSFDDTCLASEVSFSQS
Nuclear receptor subfamily 1 group I member 2 (Homo sapiens), sequence (O75469 whole entry, looked up): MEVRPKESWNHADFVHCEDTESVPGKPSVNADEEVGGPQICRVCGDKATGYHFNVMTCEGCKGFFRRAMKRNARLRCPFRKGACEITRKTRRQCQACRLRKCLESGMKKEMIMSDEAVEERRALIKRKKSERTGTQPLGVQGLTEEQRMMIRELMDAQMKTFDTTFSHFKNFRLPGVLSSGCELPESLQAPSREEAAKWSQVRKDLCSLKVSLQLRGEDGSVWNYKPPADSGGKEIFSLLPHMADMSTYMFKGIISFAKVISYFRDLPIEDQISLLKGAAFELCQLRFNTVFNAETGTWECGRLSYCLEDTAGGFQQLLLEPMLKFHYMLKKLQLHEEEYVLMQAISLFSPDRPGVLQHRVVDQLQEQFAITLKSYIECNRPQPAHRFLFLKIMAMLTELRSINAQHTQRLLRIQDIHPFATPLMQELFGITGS
Cytochrome P450 2C19 (Homo sapiens), sequence (P33261 whole entry, looked up): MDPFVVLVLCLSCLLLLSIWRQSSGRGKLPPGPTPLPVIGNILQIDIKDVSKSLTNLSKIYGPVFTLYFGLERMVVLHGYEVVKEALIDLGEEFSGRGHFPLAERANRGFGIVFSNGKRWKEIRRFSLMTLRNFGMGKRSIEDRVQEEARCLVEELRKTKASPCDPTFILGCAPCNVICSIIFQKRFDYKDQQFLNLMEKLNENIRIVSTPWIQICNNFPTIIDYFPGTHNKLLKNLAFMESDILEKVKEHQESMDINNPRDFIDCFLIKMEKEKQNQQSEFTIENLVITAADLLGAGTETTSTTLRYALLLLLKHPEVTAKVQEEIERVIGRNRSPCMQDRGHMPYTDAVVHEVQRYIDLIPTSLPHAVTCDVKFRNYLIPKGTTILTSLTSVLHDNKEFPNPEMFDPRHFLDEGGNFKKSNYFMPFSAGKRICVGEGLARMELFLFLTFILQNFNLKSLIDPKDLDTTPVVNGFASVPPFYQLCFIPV

SMILES	Potency [1]	Potency [2]	Potency [3]	Potency [4]	Potency [5]	Potency [6]	Potency [7]	Potency [8]	Potency [9]	Potency [10]	Potency [11]	Potency [12]	Potency [13]	Potency [14]	Potency [15]	Potency [16]	Potency [17]	Potency [18]	Potency [19]
CCCCOc1ccc(C(=O)CCN2CCCCC2)cc1	inactive	inactive	inactive	inactive	inactive	inactive	inactive	inactive	inactive	29.8 µM (active)	inactive	inactive	6.68 µM (active)	inactive	inactive	5.49 µM (active)	17.4 µM (active)	–	–
CCN(CC)CCSC(=O)C(c1ccccc1)c1ccccc1	inactive	inactive	inactive	inactive	inactive	inactive	inactive	inactive	inactive	–	inactive	inactive	–	inactive	inactive	4.9 µM (active)	17.4 µM (active)	–	–
CO[C@H]1C=CO[C@@]2(C)Oc3c(C)c(O)c4c(O)c(cc(O)c4c3C2=O)NC(=O)/C(C)=C\C=C/[C@H](C)[C@H](O)[C@@H](C)[C@@H](O)[C@@H](C)[C@H](OC(C)=O)[C@@H]1C	inactive	inactive	inactive	inactive	inactive	inactive	inactive	inactive	inactive	–	inactive	61.6 µM (active)	7.75 µM (active)	inactive	inactive	35.8 µM (active)	10.1 µM (active)	48.9 µM (active)	20.2 µM (active)
O=C(O)CCCCCCC(=O)O	inactive	inactive	inactive	inactive	inactive	inactive	inactive	inactive	inactive	–	inactive	inactive	inactive	–	–	35.9 µM (active)	inactive	inactive	–
CO[Si](CCCNCCNCCN)(OC)OC	inactive	inactive	inactive	inactive	inactive	inactive	inactive	inactive	inactive	inactive	inactive	inactive	–	–	–	inactive	inactive	inactive	inactive
CCCN(CCc1cccs1)[C@H]1CCc2c(O)cccc2C1	29.8 µM (active)	inactive	inactive	inactive	inactive	inactive	inactive	inactive	inactive	–	inactive	inactive	inactive	inactive	inactive	0.389 µM (active)	15.5 µM (active)	–	–
CN1[C@@H]2CC[C@H]1CC(OC(=O)C(CO)c1ccccc1)C2 (stereo not given in full)	inactive	inactive	61.1 µM (active)	inactive	inactive	inactive	–	–	inactive	inactive	inactive	inactive	–	–	–	–	–	inactive	–
COC(=O)CC#N	inactive	inactive	inactive	inactive	inactive	inactive	inactive	inactive	inactive	inactive	inactive	inactive	inactive	–	–	–	inactive	inactive	–
O=C(O)c1cccc(Cl)n1	inactive	inactive	inactive	inactive	inactive	inactive	inactive	inactive	inactive	inactive	inactive	inactive	inactive	–	–	–	inactive	inactive	inactive
CC1(C)C(=O)N(Br)C(=O)N1Br	inactive	inactive	inactive	inactive	inactive	inactive	–	–	inactive	inactive	inactive	inactive	inactive	–	–	–	–	inactive	–
CCCSS/C(CCO)=C(\C)N(C=O)Cc1cnc(C)nc1N	inactive	inactive	inactive	inactive	inactive	inactive	inactive	inactive	inactive	–	–	inactive	–	inactive	inactive	34.7 µM (active)	–	–	inactive
CC1=C(/C=C/C(C)=C/C=C/C(C)=C\C=O)C(C)(C)CCC1	inactive	inactive	inactive	inactive	inactive	–	inactive	inactive	inactive	57.9 µM (active)	–	–	51.6 µM (active)	–	–	–	59.9 µM (active)	inactive	–
Clc1cc(Cl)c(-c2c(Cl)c(Cl)cc(Cl)c2Cl)cc1Cl	inactive	inactive	inactive	inactive	inactive	inactive	–	–	–	inactive	inactive	inactive	inactive	–	–	inactive	inactive	inactive	inactive
Cc1cccc(C)n1	inactive	inactive	inactive	inactive	inactive	inactive	–	–	inactive	inactive	inactive	inactive	inactive	–	–	inactive	inactive	inactive	inactive
CCC(C)c1ccccc1 (stereo not given)	inactive	inactive	inactive	inactive	inactive	–	inactive	inactive	inactive	inactive	inactive	inactive	inactive	–	–	inactive	inactive	inactive	inactive
Cc1c(C)n(Cc2ccccc2)c2ccc(C(=O)OCCN(C)C)cc12	26.6 µM (active)	inactive	inactive	inactive	inactive	–	inactive	inactive	–	–	inactive	–	7.5 µM (active)	3.98 µM (active)	–	–	15.5 µM (active)	21.1 µM (active)	15.5 µM (active)
CC(C)=C1CC[C@@H](C)CC1=O	inactive	inactive	inactive	inactive	inactive	–	–	–	inactive	inactive	inactive	inactive	–	–	–	inactive	inactive	inactive	inactive
[O]=[Zr]	inactive	inactive	inactive	inactive	–	inactive	inactive	inactive	inactive	–	inactive	inactive	inactive	–	–	–	–	inactive	–
